Experimental data from PubChem BioAssay AID1159580 (chemical genetic matrix, 2015).
Hit rate of the full screen: of about 5,500 compounds, about 2,000 (36%) were called active. Roughly 18% stayed inconclusive and do not appear here. This is one part of the list. Values without a mark were called inactive. No stated cut-off is given here; in the data, active means normalized growth mostly below about 0.91 (no sharp cut-off); inconclusive means no clear call, values can overlap the other calls; inactive means mostly above about 0.92.

Test: chemical genetic growth profiling, strain panel (AID 1159580);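 further: tested at 20 µM; growth read once vehicle control cultures reached saturation at 30 °C; 1 = growth at the plate median or of vehicle wells; lower values mean less growth of the strain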
Conditions: growth OD

C[C@@H]1CC[C@@]2(OC1)OC1C(O)C3C4CC[C@H]5C[C@H](O[C@@H]6O[C@H](CO)[C@H](O[C@@H]7O[C@H](CO)[C@@H](O)[C@H](O[C@@H]8OC[C@@H](O)[C@H](O)[C@H]8O)[C@H]7O[C@@H]7O[C@H](CO)[C@H](O)[C@H](O[C@@H]8O[C@H](CO)[C@@H](O)[C@H](O)[C@H]8O)[C@H]7O)[C@H](O)[C@H]6O)[C@H](O)C[C@]5(C)C4CC[C@]3(C)C1[C@@H]2C (stereo partly specified)
normalized growth (S. cerevisiae deletion strains, locus YJR043C, strain POL32, active compounds read low): 0.0654 (active)
normalized growth (S. cerevisiae deletion strains, locus YJR066W, strain TOR1, active compounds read low): -0.00057 (active)
normalized growth (S. cerevisiae deletion strains, locus YKL009W, strain mrt4, active compounds read low): 0.0811 (active)
normalized growth (S. cerevisiae deletion strains, locus YKL068W, active compounds read low): 0.0538 (active)
normalized growth (S. cerevisiae deletion strains, locus YKL085W, strain MDH1 (second series), active compounds read low): 0.0597 (active)
normalized growth (S. cerevisiae deletion strains, locus YKL085W, strain MDH1, active compounds read low): 0.0597 (active)
normalized growth (S. cerevisiae deletion strains, locus YKL160W, strain elf1, active compounds read low): 1.01
normalized growth (S. cerevisiae deletion strains, locus YKR001C, strain vps1, active compounds read low): 0.0628 (active)
normalized growth (S. cerevisiae deletion strains, locus YKR026C, strain gcn3, active compounds read low): 1.03
normalized growth (S. cerevisiae deletion strains, locus YKR091W, strain srl3, active compounds read low): 1.02
normalized growth (S. cerevisiae deletion strains, locus YLL001W, strain dnm1, active compounds read low): 0.962
normalized growth (S. cerevisiae deletion strains, locus YLL026W, active compounds read low): 1.01
normalized growth (S. cerevisiae deletion strains, locus YLL041C, strain sdh2, active compounds read low): 1.02
normalized growth (S. cerevisiae deletion strains, locus YLR027C, strain aat2, active compounds read low): 1.01
normalized growth (S. cerevisiae deletion strains, locus YLR039C, strain RIC1, active compounds read low): 0.0908 (active)
normalized growth (S. cerevisiae deletion strains, locus YLR058C, strain SHM2, active compounds read low): 0.0509 (active)
normalized growth (S. cerevisiae deletion strains, locus YLR102C, strain apc9, active compounds read low): 0.0549 (active)
normalized growth (S. cerevisiae deletion strains, locus YLR113W, strain HOG1, active compounds read low): 0.124 (active)
normalized growth (S. cerevisiae deletion strains, locus YLR221C, strain rsa3, active compounds read low): 0.926
normalized growth (S. cerevisiae deletion strains, locus YLR258W, strain gsy2, active compounds read low): 1.02
normalized growth (S. cerevisiae deletion strains, locus YLR262C, strain YPT6 (second series), active compounds read low): 0.598 (active)
normalized growth (S. cerevisiae deletion strains, locus YLR262C, strain YPT6, active compounds read low): 0.112 (active)
normalized growth (S. cerevisiae deletion strains, locus YLR268W, strain sec22, active compounds read low): 0.0616 (active)
normalized growth (S. cerevisiae deletion strains, locus YLR320W, strain mms22, active compounds read low): 0.985
normalized growth (S. cerevisiae deletion strains, locus YLR342W, strain FKS1, active compounds read low): 0.991
normalized growth (S. cerevisiae deletion strains, locus YLR357W, strain rsc2, active compounds read low): 0.875
normalized growth (S. cerevisiae deletion strains, locus YLR370C, strain arc18, active compounds read low): 1.02
normalized growth (S. cerevisiae deletion strains, locus YLR371W, strain rom2, active compounds read low): 0.0571 (active)
normalized growth (S. cerevisiae deletion strains, locus YLR384C, strain iki3, active compounds read low): 1.04
normalized growth (S. cerevisiae deletion strains, locus YLR418C, strain cdc73, active compounds read low): 0.0973 (active)
normalized growth (S. cerevisiae deletion strains, locus YML016C, strain PPZ1, active compounds read low): 0.0492 (active)
normalized growth (S. cerevisiae deletion strains, locus YML032C, strain rad52, active compounds read low): 0.0633 (active)
normalized growth (S. cerevisiae deletion strains, locus YML120C, strain ndi1, active compounds read low): 0.925
normalized growth (S. cerevisiae deletion strains, locus YML124C, strain tub3, active compounds read low): 0.0557 (active)
normalized growth (S. cerevisiae deletion strains, locus YMR058W, strain fet3, active compounds read low): 1.01
normalized growth (S. cerevisiae deletion strains, locus YMR078C, strain ctf18, active compounds read low): 0.064 (active)
normalized growth (S. cerevisiae deletion strains, locus YMR125W, strain sto1, active compounds read low): 1.03
normalized growth (S. cerevisiae deletion strains, locus YMR129W, active compounds read low): 1.03
normalized growth (S. cerevisiae deletion strains, locus YMR205C, strain PFK2, active compounds read low): 0.977
normalized growth (S. cerevisiae deletion strains, locus YMR223W, strain ubp8, active compounds read low): 0.0562 (active)
normalized growth (S. cerevisiae deletion strains, locus YMR263W, strain SAP30, active compounds read low): 0.055 (active)
normalized growth (S. cerevisiae deletion strains, locus YMR307W, strain GAS1, active compounds read low): 0.13 (active)
normalized growth (S. cerevisiae deletion strains, locus YNL067W, strain RPL9B, active compounds read low): 0.0474 (active)
normalized growth (S. cerevisiae deletion strains, locus YNL071W, strain lat1, active compounds read low): 1.03
normalized growth (S. cerevisiae deletion strains, locus YNL153C, strain GIM3, active compounds read low): 0.0551 (active)
normalized growth (S. cerevisiae deletion strains, locus YNL183C, strain NPR1, active compounds read low): -0.00129 (active)
normalized growth (S. cerevisiae deletion strains, locus YNL209W, strain ssb2, active compounds read low): 1.03
normalized growth (S. cerevisiae deletion strains, locus YNL233W, strain BNI4, active compounds read low): 0.0568 (active)
normalized growth (S. cerevisiae deletion strains, locus YNL248C, strain rpa49, active compounds read low): 1.02
normalized growth (S. cerevisiae deletion strains, locus YNL250W, strain rad50, active compounds read low): 0.0602 (active)
normalized growth (S. cerevisiae deletion strains, locus YNL271C, strain bni1, active compounds read low): 0.0573 (active)
normalized growth (S. cerevisiae deletion strains, locus YNL298W, strain CLA4, active compounds read low): 0.0588 (active)
normalized growth (S. cerevisiae deletion strains, locus YNL307C, strain MCK1, active compounds read low): 0.063 (active)
normalized growth (S. cerevisiae deletion strains, locus YNL322C, strain KRE1 (second series), active compounds read low): 1.04
normalized growth (S. cerevisiae deletion strains, locus YNR049C, strain mso1, active compounds read low): 1.03
normalized growth (S. cerevisiae deletion strains, locus YNR052C, strain pop2, active compounds read low): 0.0596 (active)
normalized growth (S. cerevisiae deletion strains, locus YOL006C, strain TOP1, active compounds read low): 0.131 (active)
normalized growth (S. cerevisiae deletion strains, locus YOL012C, strain htz1): 0.172 (active)
normalized growth (S. cerevisiae deletion strains, locus YOL147C, strain pex11, active compounds read low): 0.0607 (active)
normalized growth (S. cerevisiae deletion strains, locus YOR001W, strain rrp6, active compounds read low): 0.939
normalized growth (S. cerevisiae deletion strains, locus YOR061W, strain CKA2, active compounds read low): 0.0464 (active)
normalized growth (S. cerevisiae deletion strains, locus YOR069W, strain VPS5, active compounds read low): 0.05 (active)
normalized growth (S. cerevisiae deletion strains, locus YOR070C, strain gyp1, active compounds read low): 1.02
normalized growth (S. cerevisiae deletion strains, locus YOR080W, strain dia2, active compounds read low): 1.04
normalized growth (S. cerevisiae deletion strains, locus YOR083W, strain WHI5, active compounds read low): 0.974
normalized growth (S. cerevisiae deletion strains, locus YOR106W, strain vam3, active compounds read low): 0.919
normalized growth (S. cerevisiae deletion strains, locus YOR136W, strain idh2, active compounds read low): 0.0668 (active)
normalized growth (S. cerevisiae deletion strains, locus YOR144C, strain elg1, active compounds read low): 0.0588 (active)
normalized growth (S. cerevisiae deletion strains, locus YOR184W, strain ser1, active compounds read low): 0.0693 (active)
normalized growth (S. cerevisiae deletion strains, locus YOR231W, strain MKK1, active compounds read low): 0.0965 (active)
normalized growth (S. cerevisiae deletion strains, locus YOR265W, strain rbl2, active compounds read low): 1.04
normalized growth (S. cerevisiae deletion strains, locus YOR270C, strain vph1, active compounds read low): 0.99
normalized growth (S. cerevisiae deletion strains, locus YOR290C, strain snf2, active compounds read low): 0.964
normalized growth (S. cerevisiae deletion strains, locus YOR316C, strain cot1, active compounds read low): 0.0539 (active)
normalized growth (S. cerevisiae deletion strains, locus YPL051W, strain arl3, active compounds read low): 0.95
normalized growth (S. cerevisiae deletion strains, locus YPL078C, strain atp4, active compounds read low): 0.968
normalized growth (S. cerevisiae deletion strains, locus YPL106C, strain sse1, active compounds read low): 0.671 (active)
normalized growth (S. cerevisiae deletion strains, locus YPL240C, strain hsp82, active compounds read low): 1
normalized growth (S. cerevisiae deletion strains, locus YPL241C, strain CIN2, active compounds read low): 0.0482 (active)
normalized growth (S. cerevisiae deletion strains, locus YPL256C, strain CLN2, active compounds read low): 0.109 (active)
normalized growth (S. cerevisiae deletion strains, locus YPR119W, strain clb2, active compounds read low): 0.0604 (active)
normalized growth (S. cerevisiae deletion strains, locus YPR141C, strain kar3, active compounds read low): 0.0605 (active)
normalized growth (S. cerevisiae deletion strains, locus YPR163C, strain tif3, active compounds read low): 0.0646 (active)
normalized growth (S. cerevisiae deletion strains, locus YPR167C, strain met16, active compounds read low): 0.0578 (active)
normalized growth (S. cerevisiae deletion strains, strain wtn01, active compounds read low): 0.0611 (active)
normalized growth (S. cerevisiae strains, strain wild type, active compounds read low): 0.0496 (active)
